PubChem BioAssay AID504444 (National Center for Advancing Translational Sciences (NCATS), 2011)
Screen size: about 360,000 compounds; about 7,500 (2.1%) were called active. Another 20% or so got no clear call; they are omitted. Calls follow the shape of the dose curve; as a rule, active = well fitted inhibition curve with a large enough effect; inconclusive = small, poorly fitted or top-dose-only effect, or effect the other way; inactive = flat fitted curve, though single readings scatter. The sample as a whole holds a higher share of actives than the screen did.

Assay: Nrf2 qHTS screen for inhibitors; also: nearly all actives have a fitted effect of over 60% in size
Details: A549 ARE-Fluc reporter, luciferase luminescence, 18-24 h; series mostly up to 46 µM
Procedure, shortened: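 In this cell-based qHTS, ARE-driven firefly luciferase in A549 cells reports Nrf2 activity; the luminescent signal after BugLite lysis is the measured value, with a prior CellTiter-Fluor read for cell health.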
% is scaled to controls: 0 for no effect and ±100 for the full control effect; potency is read from the fitted curve at half-maximal effect.

Potency, inactive:
COc1ccc(S(=O)(=O)N2CCc3ccccc32)cc1C(=O)Nc1cc(S(C)(=O)=O)ccc1Cl
COc1ccc(S(=O)(=O)N2CCOCC2)cc1NC(=O)Cc1c(F)cccc1Cl
CC1(C)CCc2cc(S(=O)(=O)N3CCN(c4nc(-c5cccs5)nc5ccccc45)CC3)ccc2O1
COc1cccc(CNC(=O)c2ccc3c(c2)N(Cc2ccc(C(F)(F)F)cc2)C(=O)c2ccccc2S3)c1OC
CN(C)C(CNC(=O)c1cc2ccccc2o1)c1ccccc1 (configuration not stated)
CCC(=O)Nc1ccccc1-c1nc2ccccc2n(CC(=O)Nc2ccc(C)c(C)c2)c1=O
Cc1sc2ncn(CC(=O)NCCCC(=O)N3CCN(c4ccccc4F)CC3)c(=O)c2c1C
Oc1ccc(CN2CCN(c3ncccn3)CC2)cc1
Cc1ccc(SCC(=O)Nc2ccc3oc(-c4ccccc4C)nc3c2)cc1
CC1(C)Cc2c(cnn2-c2cccc(F)c2)C(NC(=O)c2cc[n+]([O-])cc2)C1 (configuration not stated)
CCN(CCCNC(=O)CSc1cc(=O)n(C)c2cc(Cl)ccc12)c1cccc(C)c1
O=C(CSc1nc2ccccc2c(=O)n1Cc1ccc(F)cc1)NCC1CCCO1 (configuration not stated)
Cc1ccc(C(=O)NNC(=O)c2ccncc2)cc1S(=O)(=O)N1CCCCC1
Cc1ccc(N2C(=O)N3[C@@H]4c5ccccc5OC[C@@H]4[C@@H](c4ccccc4)[C@@]3(C)C2=O)cc1
O=C(Nc1ccc(S(=O)(=O)Nc2nccs2)cc1)c1cccc(S(=O)(=O)N2CCOCC2)c1
CC(=O)c1ccc(NC(=O)c2nc3nc(C)cc(C(F)F)n3n2)cc1
CCCn1c(C)cc(-c2csc(NC(=O)CCc3nc4ccccc4c(=O)[nH]3)n2)c1C
CCOc1ccc2oc(=O)cc(CN3CCN(C(=O)c4ccc(F)cc4)CC3)c2c1
O=C(CCS(=O)(=O)c1ccc2c(c1)NC(=O)CO2)Nc1cccc(C(F)(F)F)c1
O=C(c1ccc(Cl)c(Cl)c1)N1CCCC1
CCN(CC)S(=O)(=O)c1ccc(Cl)c(NC(=O)c2ccncc2)c1
CCCCCCCCNS(=O)(=O)CCNC1CCCCC1
CN(C)CCCN(C(=O)c1ccc(S(=O)(=O)N2CCCCCC2)cc1)c1nc2cc3c(cc2s1)OCCO3
COc1cccc(C(=O)Nc2ccc3oc(-c4ccc5ccccc5c4)nc3c2)c1
CC(C)(C)NC(=O)NC(=O)COC(=O)Cc1c(F)cccc1Cl
COc1ccc(/C=N/NS(=O)(=O)c2ccc(NC(C)=O)cc2)cc1
O=C(N/N=C/c1cccc([N+](=O)[O-])c1)c1ccncc1
COc1ccc(NC(=O)CN(C)CC(=O)Nc2cccc(C(F)(F)F)c2)cc1
COc1ccc2cc(CNc3ccc(OC)c(OC)c3)c(=O)n(CC(=O)Nc3ccccc3F)c2c1
Clc1ccc(CSc2nncn3c2cc2occc23)cc1
O=S(=O)(c1ccccc1)c1nc(-c2ccccc2F)oc1NCc1cccnc1
COc1ccccc1N1CCN(c2ccc(=O)n(CC(=O)NCc3ccc(OC(C)C)cc3)n2)CC1
COC(=O)c1ccccc1NC(=O)c1cnn(-c2ccc(F)cc2)c1-n1cccc1
CC(C)(C)n1nnnc1C(c1ccc(F)cc1)N1CCN(Cc2ccc3c(c2)OCO3)CC1 (configuration not stated)
COc1cccc(CN2CCc3nc(SCC(=O)Nc4ccccc4)[nH]c(=O)c3C2)c1
COc1cc(/C=C(\C#N)c2nc3ccccc3[nH]2)ccc1O
Cc1ccc(NC(=O)NC2CCCCC2)cc1S(=O)(=O)N1CCOCC1
CC(=O)c1ccc(NC(=O)CCc2nc(-c3ccc(C)cc3)no2)cc1
Cc1cc(=O)n2[nH]c(-c3cccc(Cl)c3)cc2n1
CCOc1ccc(C(=O)c2cn(Cc3ccc(F)cc3)c3ccc(F)cc3c2=O)cc1
O=C(CSc1nnc(CN2CCCC2)n1-c1ccc(F)cc1)c1ccc2c(c1)OCO2
Cn1nnnc1SCCCNCc1cccc(OCc2ccc(Cl)cc2)c1
CCN(CC)C(=O)c1sc(NC(=O)c2ccco2)c(C#N)c1C
O=C(Nc1nnc(-c2ccco2)o1)c1ccc(S(=O)(=O)N2CCOCC2)cc1
CCOc1ccc(CNC(=O)CCc2c(C)nn(-c3ccc(N4CCCCC4)nn3)c2C)cc1
CCN(CC)CCN(C(=O)c1ccc(S(=O)(=O)N2CCOCC2)cc1)c1nc2cc3c(cc2s1)OCCO3
CC1CCCCN1S(=O)(=O)CCNC(=O)c1ccccc1 (configuration not stated)
Cc1ccc(N2CC(C(=O)Nc3ccc(S(=O)(=O)N4CCCC4)cc3)CC2=O)cc1C (configuration not stated)
CCOC(=O)c1ccc(NC(=O)C2CC(=O)NC(=Nc3ccc(C)c(C)c3)S2)cc1 (configuration not stated)
COc1ccc(N(C)C(=O)CCS(=O)(=O)c2cccc3nsnc23)cc1
O=C(NC(c1ccco1)c1cc(Cl)c2cccnc2c1O)c1ccccc1 (configuration not stated)
Cc1onc(-c2ccccc2Cl)c1C(=O)OCC(=O)c1ccccc1
Cc1ccc(C)c(N2CCN(C(c3ccccc3)c3nnc(-c4ccccc4)o3)CC2)c1 (configuration not stated)
CC(C)OC(=O)c1ccc(NCc2cc(O)ccc2O)cc1Cl
O=C(NCc1ccccc1)c1cccc(NC(=O)C2CCCCC2)c1
CCc1ccnc(NC(=O)Nc2ccc(OCc3ccccc3)cc2)c1
COc1ccc(C)cc1NC(=O)COCc1cc(-c2cccs2)on1
CCOC(=O)C1CCN(C(=O)CN2C(=O)NC(C)(c3ccc4cc(OC)ccc4c3)C2=O)CC1 (configuration not stated)
CCOC(=O)c1c(C)oc2nc(C)nc(N(CC(C)C)CC(C)C)c12
CCOC(=O)c1ccc(NC(=S)N2CCN(c3ccccn3)CC2)cc1
O=C(C1CCN(S(=O)(=O)c2cccs2)CC1)N1CCCCCC1
COc1ccc(CC2c3cc(OC)c(OC)cc3CC[N+]2(C)CCC(=O)OCCCCCOC(=O)CC[N+]2(C)CCc3cc(OC)c(OC)cc3C2Cc2ccc(OC)c(OC)c2)cc1OC (configuration not stated)
CCOC(=O)c1ccc(NC(=O)C2CC(=O)N(c3ccc(C(C)C)cc3)C2)cc1 (configuration not stated)
O=C(N/N=C/c1cccc(OC(=O)c2ccc([N+](=O)[O-])cc2)c1)c1cccnc1
Cc1cc(C(=O)NC2CC(C)(C)Cc3c2cnn3-c2ccccc2)n[nH]1 (configuration not stated)
Cc1oc(C)c2c(=O)cc(-c3ccc4c(c3)OCO4)cc(OC(=O)c3ccc(Cl)cc3)c12
O=C(Nc1c(C(=O)N2CCN(c3ccc(F)cc3)CC2)oc2ccccc12)c1ccco1
COc1ccc(N(C)S(=O)(=O)c2ccc3c(c2)CC(C)N3C(=O)C2CC2)c(OC)c1 (configuration not stated)
CCOc1ccc(-c2n[nH]c3c2C(c2ccccc2OC)N(c2ccc(Br)cc2)C3=O)cc1 (configuration not stated)
CC(C)(C)OC(=O)N1CCC(C(=O)Nc2cccc(C(=O)NCCc3ccccc3)c2)CC1
COc1ccc(CCNC(=O)CSc2nnc3ccc(-c4ccncc4)nn23)cc1
O=C(/C=C/c1ccccc1)N/C(=C/c1ccccc1)C(=O)Nc1ccccc1O
O=C(Cc1ccc(NC(=O)C2CCCN(C(=O)CCc3ccccc3)C2)cc1)Nc1ccc(C(=O)N2CCOCC2)cc1 (configuration not stated)
Cc1cc([N+](=O)[O-])c(=O)[nH]c1C
COc1ccccc1-c1noc(-c2ccc(NCc3ccccc3)c([N+](=O)[O-])c2)n1

Potency, active:
O=C(Nc1cc(-c2ccccc2)nn1-c1ccccc1F)c1ccc([N+](=O)[O-])cc1 20.6 µM
COc1ccccc1C(=O)Nc1c(C(=O)N(C)Cc2ccccc2)sc2nc(C)c(Cl)c(C)c12 14.6 µM
Cc1ccc(C(=O)Oc2coc(CSc3nnc(NC(=O)c4cccs4)s3)cc2=O)cc1C 14.6 µM
O=C(CC1SC(=Nc2ccccc2)N(Cc2ccccn2)C1=O)Nc1cccc(Cl)c1 (configuration not stated) 25.9 µM
Cn1nc(-c2ccccc2)c(CO)c1Sc1ccccc1 25.9 µM
O=C1Nc2ccc(Br)cc2/C1=N/N=C/C1=C(N2CCOCC2)C(=C\c2ccccc2)/CC1 20.6 µM
COc1ccc(-n2nnnc2SCC(=O)c2ccc(OC)c(OC)c2)cc1 16.4 µM
N#Cc1cc([N+](=O)[O-])ccc1Oc1cccc(/C=N/NC(=O)c2ccc(Cl)cc2)c1 5.8 µM
COc1cccc(-c2ccc(SCC(=O)N3CCN(c4ccccc4)CC3)nn2)c1 20.6 µM
OC(CN=c1sc2ccccc2n1CC(O)COc1ccccc1)COc1ccccc1 (configuration not stated) 23.1 µM
COc1ccc(CCNC(=O)CSc2nc(-c3ccc(OC)c(OC)c3)ccc2C#N)cc1 18.4 µM
O=C(Nc1ccc(Cl)cc1)c1cccc(OC(=S)N2CCOCC2)c1 23.1 µM
COc1ccc(Cl)cc1-n1c(C)cc(C(=O)OCC(=O)N2CC(=O)Nc3ccccc32)c1C 18.4 µM
CCc1ccc(Oc2coc3cc(OC(=O)c4cc5ccccc5oc4=O)ccc3c2=O)cc1 4.61 µM
COc1ccc(CC(=O)N/N=C(\C)c2ccccn2)cc1 14.6 µM
O=C(Nc1nnc(-c2ccccc2)o1)c1cccc(S(=O)(=O)N2CCOCC2)c1 20.6 µM
O=C(CN1C(=O)NC(Cc2ccccc2)(Cc2ccccc2)C1=O)NCC1CCCCC1 23.1 µM
CC[N+]1(CC)CC2=Cc3ccccc3CC2C1 (configuration not stated) 23.1 µM
O=C(CCCn1c(SCC(=O)c2ccc(F)cc2)nc2ccccc2c1=O)NCc1ccco1 25.9 µM

Activity change, negative = inhibition, inactive:
CCCCCn1c(=O)[nH]c2cc(C(=O)NCCN(C)CCCC)ccc2c1=O 7.46% [at 9.27 µM]
Cc1ccc(-c2nc3ccccn3c2Nc2c(C)cccc2C)o1 3.18% [at 9.27 µM]
COc1ccc(CNc2nc(-c3ccc(Cl)cc3)cc(C(F)(F)F)n2)cc1 0.506% [at 9.27 µM]
